Assay results from the OligoGym collection.

Molecular target: FAN1
Test: pooled miR-30 sensor sort-seq; sequence = guide strand
Settings: shRNA
Further: reference of the scale not given here.

Sequence	sensor-assay potency score (higher = more potent)
ATAACTTCTGACCAGTAGCTGA	-0.771
TAAGCAACTGTCATCCTGCAGA	0.0838
TTGAACTTTTTACAGCTCGGAG	-1.04
TTTTTGAGAACTGTTCTCCAAA	-0.862
TTCTTTGATACACTCTTGCTTT	-0.307
TTGCTGATTGATAAGCTTCTAC	-0.452
TAACATGATCGCATTATCTGAG	0.286
TTACATATAACTTCTGACCAGT	0.259
TAACTAGGAAACTCCATTCGGC	-0.0842
TTGACCAACAGGACTGTTGAAA	-0.462
TTGGTCATCTTAATCCAGCTTA	0.33

Molecular target: FANCF
Test: as above
Settings: shRNA

Sequence	sensor-assay potency score (higher = more potent)
TTGGGACTCAGTTCCAACCCAA	-0.182
AAACCTATTGTGCAACTCCTCC	-0.726
TCTCTTGGAGTGTCTCCTCATC	-1.11
ATAGCCATTGAAGCGCAGCATG	-1.41
TTTTGTAAACTATATATTCTAT	-0.511
AAGAGGTCTGTCCAGATGCTAA	-1.55
TGGAAGTTCGCTAATCCCGGAA	-0.728
TAGACAGGAGACAGCGCTGGGT	-0.533
TGACAGAGGCTTTGAAACCTAT	-1.18
TTTCTGAAGGTCATAGTGCAAA	-1.33
TTGAAACCTATTGTGCAACTCC	0.168
TTGGAGTGTCTCCTCATCGGCG	-0.931
TTCATCAGAGAGTCCTCCTGGA	0.554
TTTGGGTTCTCTCTATAGCCAT	-1.05
TATCTTTCAGAGGTGGAGGGGC	-0.0769
TTAGAACTTTATCTTTCAGAGG	-1.12
ATGTGCACCGCAGACCGCCGGC	-1.25
TAGAACTTTATCTTTCAGAGGT	0.316
TTGGGTTCTCTCTATAGCCATT	-1.39
